From the supplement of paper PMC6555819

Key:
Assay in all cases: PBM binding z-score (relative to random genomic background probes); higher = stronger binding; sequences stand for … in GC…GCGATTGACAGCGTAGAATGAAGG
[1] = tested on: FXR:RXRa (NR concentration 270 nM, RXRa partner concentration 90 nM)
How it was run: (§1)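 Custom Agilent 4×180K protein-binding microarrays carried double-stranded probes. Their 34-nt variable regions held direct-repeat seeds, single-nucleotide variants, half-site ablations and random human genomic background sequences. Arrays were incubated 1 h with ligand-free nuclear receptor dimers in PBS pH 7.4, 2% milk, 0.02% Triton X-100, 1 mM DTT, 0.2 mg/mL BSA and 0.4 mg/ml salmon testes DNA. Antibodies against each partner (one per run) detected binding, and scanned fluorescence was regression-normalized. Binding z-scores use random background probes as reference.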

[2] = tested on: LXRa:RXRa (NR concentration 270 nM, RXRa partner concentration 90 nM)
How it was run: as §1

[3] = tested on: LXRa homodimer (NR concentration 270 nM)
How it was run: as §1

[4] = tested on: LXRb:RXRa (NR concentration 270 nM, RXRa partner concentration 90 nM)
How it was run: as §1

[5] = tested on: LXRb homodimer (NR concentration 270 nM)
How it was run: as §1

[6] = tested on: PPARa:RXRa (NR concentration 270 nM, RXRa partner concentration 90 nM)
How it was run: as §1

[7] = tested on: PPARg:RXRa (NR concentration 180 nM, RXRa partner concentration 90 nM)
How it was run: as §1

[8] = tested on: PPARg:RXRa 270nM:90nM, anti-RXR (NR concentration 270 nM, RXRa partner concentration 90 nM)
How it was run: as §1

[9] = tested on: PPARg:RXRa 30nM:10nM, anti-RXR (NR concentration 30 nM, RXRa partner concentration 10 nM)
How it was run: as §1

[10] = tested on: PPARg:RXRa 90nM:30nM, anti-RXR (NR concentration 90 nM, RXRa partner concentration 30 nM)
How it was run: as §1

[11] = tested on: PPARg:RXRa DBDmut IVT, anti-RXR (DBD mutation: RXRa K156A/R161A, NR concentration 270 nM, RXRa partner concentration 90 nM)
How it was run: as §1

[12] = tested on: PPARg:RXRa IVT, anti-PPARg (NR concentration 270 nM, RXRa partner concentration 90 nM)
How it was run: as §1

[13] = tested on: PPARg DBDmut:RXRa IVT, anti-PPARg (DBD mutation: PPARg1 K132A/R137A, NR concentration 270 nM, RXRa partner concentration 90 nM)
How it was run: as §1

[14] = tested on: PPARg DBDmut IVT, anti-PPARg (DBD mutation: PPARg1 K132A/R137A, NR concentration 270 nM)
How it was run: as §1

[15] = tested on: PPARg homodimer (NR concentration 180 nM)
How it was run: as §1

[16] = tested on: PXR:RXRa (NR concentration 270 nM, RXRa partner concentration 90 nM)
How it was run: as §1

[17] = tested on: PXR homodimer (NR concentration 270 nM)
How it was run: as §1

[18] = tested on: RARa:RXR (NR concentration 270 nM, RXRa partner concentration 90 nM)
How it was run: as §1

[19] = tested on: RARa homodimer (NR concentration 270 nM)
How it was run: as §1

[20] = tested on: RARb:RXRa (NR concentration 270 nM, RXRa partner concentration 90 nM)
How it was run: as §1

Sequence	PBM binding z-score [1]	PBM binding z-score [2]	PBM binding z-score [3]	PBM binding z-score [4]	PBM binding z-score [5]	PBM binding z-score [6]	PBM binding z-score [7]	PBM binding z-score [8]	PBM binding z-score [9]	PBM binding z-score [10]	PBM binding z-score [11]	PBM binding z-score [12]	PBM binding z-score [13]	PBM binding z-score [14]	PBM binding z-score [15]	PBM binding z-score [16]	PBM binding z-score [17]	PBM binding z-score [18]	PBM binding z-score [19]	PBM binding z-score [20]
TCTTGTAGATCAATAGAGGTTACGAAAGTGCGCT	1.11	3.47	0.474	2.05	0.24	2.12	0.4	1.79	2.79	2.24	1.83	1.63	0.944	0.638	0.416	3.21	0.389	2.22	0.489	1.24
TCTAGATGGTCAAAGGTCACACACTCGAAATGCG	6.69	5.75	4.06	5.58	1.37	6.38	10.2	8.58	8.53	9.72	3.19	5.41	1.82	1.44	5.45	6.1	1.7	7.48	3.63	4.89
TTACCAAGGTGAAAGGTCGTGGATGCACGCCTTG	3.68	3.62	-0.0355	3.01	-0.715	5.66	9.46	8.31	7.31	8.54	3.06	5.11	0.851	-0.117	2.21	4.12	0.543	6.44	0.268	3.33
ATGTCTAGGTAACCAAGTTCAGTGAATGCCGAAC	0.425	0.708	0.547	0.184	0.286	1.08	0.622	0.664	-0.0406	0.432	2.35	2.35	0.0462	-0.029	0.338	2	1.53	0.884	-0.202	1.21
AGAACGAGGGCAATGTGTTGATAGCACGGGTGGC	0.748	0.456	-0.316	0.0585	-0.324	1.47	1.55	1.19	0.0423	0.712	3.49	2.88	0.318	-0.0765	0.0511	0.325	0.276	0.248	-0.364	2.05
CCAACTGGGGCAAAGGTTACCATACTCAGTACGA	1.45	1.76	0.221	2.29	-0.694	6.03	11.6	9.99	9.26	10.5	6.6	6.7	0.471	-0.285	1.54	2.39	0.017	4.34	0.873	2.65
AGAATGAGGTTACCAATGATCAGGGAAACGCTTG	1.77	3.21	-0.495	1.67	-0.399	3.33	2.55	2.4	1.21	1.7	3.69	3.24	1.14	0.416	0.494	1.05	-0.11	1.83	0.362	2.03
GCAGACAGGTGAAACGCAGGTAACTCCGGGTGGC	-0.276	0.017	-0.496	-0.36	-1.37	0.805	0.312	0.0906	-0.41	-0.188	0.8	0.556	0.467	-0.826	-0.848	-0.493	-0.692	0.064	-0.954	0.484
ATGGAAAGGTCGACGAGGTGAGTATACACCGTTT	4.39	3.03	-0.133	2.47	0.238	4.12	2.69	2.93	1.17	1.95	0.338	1.89	0.736	1.01	1.38	2.96	0.609	3.54	0.422	3.73
AGTCAAAGTTCAGGACAAGGTAACGTAAAGCACG	4.6	3.97	1.69	2.19	0.548	3.47	4.97	4.95	2.16	4.11	-0.163	2.21	1.02	0.792	2.91	3.12	1.58	3.09	1.2	4.38
ACATGTAGGTTAAGGGTCATTCAGGTTGGTTCGC	5.47	4.89	3.12	4.5	1.95	6.02	11.1	9.37	8.78	11	6.63	7.34	4.14	3.37	4.52	5.46	2.78	5.86	2.44	3.53
ATCGAAAGGTCGAGGTGAGTATTGAGAAAGGGAA	4.14	3.39	-0.0656	2.81	0.293	4.74	3.29	3.53	1.37	2.19	0.628	2.34	0.498	0.451	1.67	2.33	0.428	3.07	0.977	4.15
GCTAACGGGTCAAAGGTTATAGCATGAATAGAAT	7.39	5.26	0.513	5.21	0.0725	6.84	10.4	8.58	9.26	9.13	3.51	5.64	0.399	0.838	1.81	5.59	0.2	7.51	0.254	4.19
GGAACGAGGGCAAAGTTGACAGCATCTGTCGACG	2.02	1.27	-0.425	1.25	-0.409	4.78	8.22	7.66	7.72	8.34	4.28	4.82	1.12	0.308	0.924	1.91	0.0135	2.66	-0.5	2.65
TCTGCTAAGTCAACGATGGTCAGCTAATCTGCTA	-0.531	-0.432	-0.993	-0.553	-0.721	-0.269	-0.51	0.278	1.33	0.924	0.507	-0.186	-0.69	-0.943	-1.18	-0.538	-1.18	-0.422	-1.62	0.171
